# Reference: the supplement of paper PMC4022240
# ± gives the standard deviation.
# T1: HaloTag-ATRX ADD domain (163-292)
# T1 chain: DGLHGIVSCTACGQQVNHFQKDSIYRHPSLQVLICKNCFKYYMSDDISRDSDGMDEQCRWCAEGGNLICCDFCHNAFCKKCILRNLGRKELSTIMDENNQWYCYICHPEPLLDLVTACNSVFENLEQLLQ
# Tests used:
# Assay in all cases: peptide microarray binding signal (635 nm), min-max normalized on array (fraction of array maximum); higher = stronger binding
# [1] = target: T1, HaloTag-ATRX ADD domain (163-292)
# Outline: (§1)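 Within each library, mean intensities of triplicate spots were min-max scaled to give the binding signal. The spots were histone 13-mer peptide–cellulose conjugates on nitrocellulose with a Cy3 tracer, blocked overnight at 4°C. They were then probed for 1 h at 4°C using biotin-labelled HaloTag reader fusions (10 nM to 1 μM) with streptavidin-Alexa Fluor 647 or rabbit histone antibodies (1:10,000 to 1:2,000) with anti-rabbit Alexa 647, and scanned at 635 nm for signal and 532 nm for misprints on an Axon GenePix 4000B.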
# [2] = target: HaloTag-ING2 PHD (mouse Ing2 200-280)
# Outline: as §1
# [3] = target: anti-H3K4me3 antibody ab8580
# Outline: as §1
# [4] = target: anti-H3K9me3 antibody ab8898
# Outline: as §1
# [5] = peptide region: H4 38-50, peptide modifications: H4K44me2 H4R45cit, binder concentration: 1:2,000 dilution
# [6] = peptide region: H4 38-50, peptide modifications: H4K44me2 H4R45cit, binder concentration: 1:10,000 dilution
# [7] = peptide region: H4 38-50, peptide modifications: H4R45me1, binder concentration: 1:2,000 dilution
# [8] = peptide region: H4 38-50, peptide modifications: H4R45me1, binder concentration: 1:10,000 dilution
# [9] = peptide region: H4 38-50, peptide modifications: H4K44me1 H4R45me2s, binder concentration: 1:2,000 dilution
# [10] = peptide region: H4 38-50, peptide modifications: H4K44me1 H4R45me2s, binder concentration: 1:10,000 dilution
# [11] = peptide region: H4 38-50, peptide modifications: H4R45me2s, binder concentration: 1:2,000 dilution
# [12] = peptide region: H4 38-50, peptide modifications: H4R45me2s, binder concentration: 1:10,000 dilution
# [13] = peptide region: H4 53-65, peptide modifications: H4K59ac, binder concentration: 1:2,000 dilution
# [14] = peptide region: H4 53-65, peptide modifications: H4K59ac, binder concentration: 1:10,000 dilution
binder,measurement,setting,value
ARRGGVKRISGLI [H4 38-50 A R R G G V Kme2 Rcit I S G L I],peptide microarray binding signal,"[1]; peptide region: H4 38-50, peptide modifications: H4K44me2 H4R45cit, binder concentration: 50 nM",0.00389 ± 6.7e-05
same,peptide microarray binding signal,"[1]; peptide region: H4 38-50, peptide modifications: H4K44me2 H4R45cit, binder concentration: 500 nM",0.00743
same,peptide microarray binding signal,"[2]; peptide region: H4 38-50, peptide modifications: H4K44me2 H4R45cit, binder concentration: 10 nM",0.007102 ± 3.2e-05
same,peptide microarray binding signal,"[2]; peptide region: H4 38-50, peptide modifications: H4K44me2 H4R45cit, binder concentration: 100 nM",0.0109 ± 0.00033
same,peptide microarray binding signal,[3]; [5],0.00136 ± 0.00012
same,peptide microarray binding signal,[3]; [6],0.00177 ± 2.9e-05
same,peptide microarray binding signal,[4]; [5],0.00104 ± 2.9e-05
same,peptide microarray binding signal,[4]; [6],0.0011 ± 2.9e-05
ARRGGVKRISGLI [H4 38-50 A R R G G V K Rme I S G L I],peptide microarray binding signal,"[1]; peptide region: H4 38-50, peptide modifications: H4R45me1, binder concentration: 50 nM",0.00486 ± 6.2e-05
same,peptide microarray binding signal,"[1]; peptide region: H4 38-50, peptide modifications: H4R45me1, binder concentration: 500 nM",0.0107 ± 0.00046
same,peptide microarray binding signal,"[2]; peptide region: H4 38-50, peptide modifications: H4R45me1, binder concentration: 10 nM",0.01247 ± 0.00012
same,peptide microarray binding signal,"[2]; peptide region: H4 38-50, peptide modifications: H4R45me1, binder concentration: 100 nM",0.0215 ± 0.0011
same,peptide microarray binding signal,[3]; [7],0.00306 ± 5.9e-05
same,peptide microarray binding signal,[3]; [8],0.00508 ± 7.3e-05
same,peptide microarray binding signal,[4]; [7],0.0021 ± 4.5e-05
same,peptide microarray binding signal,[4]; [8],0.0019 ± 3.6e-05
ARRGGVKRISGLI [H4 38-50 A R R G G V Kme Rme2s I S G L I],peptide microarray binding signal,"[1]; peptide region: H4 38-50, peptide modifications: H4K44me1 H4R45me2s, binder concentration: 50 nM",0.006019 ± 2.1e-05
same,peptide microarray binding signal,"[1]; peptide region: H4 38-50, peptide modifications: H4K44me1 H4R45me2s, binder concentration: 500 nM",0.00619 ± 0.00016
same,peptide microarray binding signal,"[2]; peptide region: H4 38-50, peptide modifications: H4K44me1 H4R45me2s, binder concentration: 10 nM",0.0119 ± 0.00057
same,peptide microarray binding signal,"[2]; peptide region: H4 38-50, peptide modifications: H4K44me1 H4R45me2s, binder concentration: 100 nM",0.0102 ± 0.0013
same,peptide microarray binding signal,[3]; [9],0.00185 ± 0.00022
same,peptide microarray binding signal,[3]; [10],0.00451 ± 0.00035
same,peptide microarray binding signal,[4]; [9],0.00219 ± 0.00017
same,peptide microarray binding signal,[4]; [10],0.0034 ± 0.00013
ARRGGVKRISGLI [H4 38-50 A R R G G V K Rme2s I S G L I],peptide microarray binding signal,"[1]; peptide region: H4 38-50, peptide modifications: H4R45me2s, binder concentration: 50 nM",0.0042 ± 0.00012
same,peptide microarray binding signal,"[1]; peptide region: H4 38-50, peptide modifications: H4R45me2s, binder concentration: 500 nM",0.00971 ± 0.0016
same,peptide microarray binding signal,"[2]; peptide region: H4 38-50, peptide modifications: H4R45me2s, binder concentration: 10 nM",0.0212 ± 0.0027
same,peptide microarray binding signal,"[2]; peptide region: H4 38-50, peptide modifications: H4R45me2s, binder concentration: 100 nM",0.0349 ± 0.0095
same,peptide microarray binding signal,[3]; [11],0.00542 ± 0.0019
same,peptide microarray binding signal,[3]; [12],0.00702 ± 0.0012
same,peptide microarray binding signal,[4]; [11],0.00222 ± 0.0001
same,peptide microarray binding signal,[4]; [12],0.00173 ± 4.4e-05
ETRGVLKVFLENV [H4 53-65 E T R G V L Kac V F L E N V],peptide microarray binding signal,"[1]; peptide region: H4 53-65, peptide modifications: H4K59ac, binder concentration: 50 nM",0.00241 ± 3.2e-05
same,peptide microarray binding signal,"[1]; peptide region: H4 53-65, peptide modifications: H4K59ac, binder concentration: 500 nM",0.00333 ± 0.00022
same,peptide microarray binding signal,"[2]; peptide region: H4 53-65, peptide modifications: H4K59ac, binder concentration: 10 nM",0.00997 ± 0.0024
same,peptide microarray binding signal,"[2]; peptide region: H4 53-65, peptide modifications: H4K59ac, binder concentration: 100 nM",0.00425 ± 0.00013
same,peptide microarray binding signal,[3]; [13],0.00104 ± 4.9e-05
same,peptide microarray binding signal,[3]; [14],0.00143 ± 4.8e-05
same,peptide microarray binding signal,[4]; [13],0.000529 ± 1.3e-05
same,peptide microarray binding signal,[4]; [14],0.00104 ± 2.1e-05
